# Experimental data: PubChem BioAssay AID1159580 (chemical genetic matrix, 2015)
# Screen size: about 5,500 compounds; about 2,000 (36%) were called active. Inconclusive results (about 18%) are left out. Some of the results follow. Unmarked numbers belong to inactive results. No stated cut-off is given here; in the data, active means normalized growth mostly below about 0.91 (no sharp cut-off); inconclusive means no clear call, values can overlap the other calls; inactive means mostly above about 0.92. Where a SMILES comes first, the peptide text is derived from it. [ ]: non-standard residue; d: D form. Orn = NCCC[CH](N)C(=O)O
# Experiment: chemical genetic growth profiling, strain panel (AID 1159580);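 further: tested at 20 µM; growth read once vehicle control cultures reached saturation at 30 °C; 1 = growth at the plate median or of vehicle wells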
# Conditions: S. cerevisiae deletion strains, growth OD
Compound,"normalized growth (locus YAL040C, strain CLN3, stronger effect = lower value)","normalized growth (locus YCL061C, strain MRC1 (second series), stronger effect = lower value)","normalized growth (locus YDR363W, strain ESC2, stronger effect = lower value)","normalized growth (locus YER002W, strain NOP16, stronger effect = lower value)","normalized growth (locus YMR263W, strain SAP30, stronger effect = lower value)","normalized growth (locus YMR307W, strain GAS1, stronger effect = lower value)","normalized growth (locus YNL175C, strain NOP13, stronger effect = lower value)","normalized growth (locus YNL197C, strain WHI3, stronger effect = lower value)","normalized growth (locus YNL224C, strain SQS1, stronger effect = lower value)","normalized growth (locus YNL322C, strain KRE1, stronger effect = lower value)","normalized growth (locus YOR083W, strain WHI5 (second series), stronger effect = lower value)","normalized growth (locus YOL012C, strain htz1)"
CC(C)[C@@H]1NC(=O)[C@H](CCCCN)NC(=O)[C@@H](Cc2c[nH]c3ccccc23)NC(=O)[C@H](Cc2ccc(O)cc2)NC(=O)[C@H](C)N(C)C(=O)[C@H](Cc2ccccc2)NC1=O,0.981,0.988,0.995,1.01,0.994,0.879 (active),0.988,0.988,1,0.984,0.989,–
CC(C)CC1NC(=O)C(CCCN)NC(=O)C(C(C)C)NC(=O)C(Cc2ccc(O)cc2)NC(=O)C(CCC(=O)O)NC(=O)C(CC(=O)O)NC(=O)C(Cc2ccccc2)NC(=O)C(Cc2ccccc2)NC(=O)C2CCCN2C(=O)C(Cc2ccccc2)NC1=O (configuration not stated) (cyclo(DEYV[Orn]LFPFF); configuration not given here),–,–,–,–,–,–,–,–,–,–,–,0.202
